Data taken from PubChem BioAssay.
“And” between values parts separate entries of the source, which are not always exact repeats. Equal entries are not always repeated.

Key:
[1] = tested on: Human papillomavirus type 1a protein E7 (residues 44-93); assay: HPV1a E7 fragment binders on microarrays, primary screen, biochemical, small-molecule microarray, residues 44-93, 635 nm fluorescence (AID 1108); conditions: small-molecule microarray binding, fluorescence 635 nm; higher = more signal;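 further: E7 fragment applied at 1 µg/mL in TBST for 1 h at 4 C; score combines spot fluorescence with its signal to noise ratio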
[2] = modulators of HCV replicon luciferase signal, primary screen, HCV replication inhibitor project, Huh7 cells, luciferase reporter (AID 1109); conditions: 48 h, higher = more signal;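 further: huh7 hepatoma cells harbouring a luciferase neomycin HCV replicon reporter; luciferase luminescence as measure of HCV replicon replication; test concentration not given here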
[3] = target: Left-right determination factor 2 (Homo sapiens) (UniProt O00292); assay: LEFTY2 binders on small-molecule microarrays, primary screen, biochemical, small-molecule microarray, 635 nm fluorescence scan (AID 1110); conditions: LEFTY2 binding, higher = more signal
[4] = target: Calmodulin-1 (Homo sapiens) (UniProt P0DP23); assay: CALM1 binders on microarrays, EGTA buffer, profiling panel, biochemical, small-molecule microarray, Cy5-labelled CALM1 (AID 1111); conditions: Cy5-CALM1 binding fluorescence, higher = more signal;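 further: labelled calmodulin applied in Tris saline Tween buffer holding calcium plus EGTA and DTT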
[5] = target: Calmodulin-1 (Homo sapiens) (UniProt P0DP23); assay: calcium-bound CALM1 binders on microarrays, profiling panel, artefact control for SMM control-protein annotation, biochemical, small-molecule microarray, Cy5-labelled CALM1, plus calcium (AID 1112); conditions: Cy5-CALM1 binding fluorescence, higher = more signal;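 further: score merges spot fluorescence with signal to noise from triplicate slides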
[6] = small-molecule microarray binders of probe aWnt5a, primary screen, biochemical, biotinylated probe, 635/667 nm fluorescence (AID 1113); conditions: higher = more signal; small-molecule microarray, probe aWnt5a, fluorescence unless noted;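 further: score merges 667 nm fluorescence intensity with signal-to-noise per printed feature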
[7] = small-molecule microarray binders of probe aShh, primary screen, biochemical, biotinylated probe, 635/667 nm fluorescence (AID 1114); conditions: higher = more signal; small-molecule microarray, probe aShh, fluorescence unless noted;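 further: probe is biotin-labelled aShh protein from a stem cell growth factor screen; measures binding of labelled protein to compounds printed on the slide; score merges feature fluorescence at 667 nm with signal-to-noise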
[8] = small-molecule microarray binders of probe aNog, primary screen, biochemical, biotinylated probe, 635/667 nm fluorescence (AID 1115); conditions: higher = more signal; small-molecule microarray, probe aNog, fluorescence unless noted;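 further: probe is biotinylated aNog protein used at 0.15 µg/mL for 1 h at 4 C; z-score combines 667 nm fluorescence of each spot with its signal to noise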
[9] = target: Torsin-1A-interacting protein 1 (Homo sapiens) (UniProt Q5JTV8); assay: LAP1 binders from COS7 cell lysate, primary screen, small-molecule microarray, 635/667 nm fluorescence (AID 1116); conditions: COS7-hLAP1 lysate binding, 635 nm fluorescence, higher = more signal
[10] = target: Alpha-bungarotoxin (Bungarus multicinctus) (UniProt P60615); assay: alpha-bungarotoxin binders on microarray, profiling panel, artefact control for SMM control protein annotation, biochemical, small-molecule microarray, Alexa647 label, 635/667 nm fluorescence (AID 1117); conditions: alpha-BTX-A647 binding fluorescence, higher = more signal
Alpha-bungarotoxin (Bungarus multicinctus), sequence (P60615 whole entry, looked up): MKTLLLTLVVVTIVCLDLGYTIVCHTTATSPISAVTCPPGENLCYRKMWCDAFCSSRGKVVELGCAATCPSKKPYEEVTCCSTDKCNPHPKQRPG

Torsin-1A-interacting protein 1 (Homo sapiens), sequence (Q5JTV8 whole entry, looked up): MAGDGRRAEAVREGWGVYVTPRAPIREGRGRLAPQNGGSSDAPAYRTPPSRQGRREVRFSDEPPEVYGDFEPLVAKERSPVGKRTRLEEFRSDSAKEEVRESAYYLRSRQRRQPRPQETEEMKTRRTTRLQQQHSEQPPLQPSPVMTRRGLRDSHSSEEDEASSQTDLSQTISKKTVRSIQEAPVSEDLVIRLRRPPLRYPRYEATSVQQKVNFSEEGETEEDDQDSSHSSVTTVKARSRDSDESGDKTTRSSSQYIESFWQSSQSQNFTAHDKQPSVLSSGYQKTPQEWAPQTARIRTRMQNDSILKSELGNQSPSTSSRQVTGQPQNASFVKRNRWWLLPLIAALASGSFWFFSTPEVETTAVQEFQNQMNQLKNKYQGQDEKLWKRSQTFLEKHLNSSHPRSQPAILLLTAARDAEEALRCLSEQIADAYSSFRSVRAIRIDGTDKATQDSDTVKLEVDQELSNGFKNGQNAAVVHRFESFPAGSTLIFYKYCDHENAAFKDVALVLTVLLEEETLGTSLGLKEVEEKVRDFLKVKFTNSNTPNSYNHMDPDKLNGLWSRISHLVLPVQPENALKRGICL
Left-right determination factor 2 (Homo sapiens), sequence (O00292 whole entry, looked up): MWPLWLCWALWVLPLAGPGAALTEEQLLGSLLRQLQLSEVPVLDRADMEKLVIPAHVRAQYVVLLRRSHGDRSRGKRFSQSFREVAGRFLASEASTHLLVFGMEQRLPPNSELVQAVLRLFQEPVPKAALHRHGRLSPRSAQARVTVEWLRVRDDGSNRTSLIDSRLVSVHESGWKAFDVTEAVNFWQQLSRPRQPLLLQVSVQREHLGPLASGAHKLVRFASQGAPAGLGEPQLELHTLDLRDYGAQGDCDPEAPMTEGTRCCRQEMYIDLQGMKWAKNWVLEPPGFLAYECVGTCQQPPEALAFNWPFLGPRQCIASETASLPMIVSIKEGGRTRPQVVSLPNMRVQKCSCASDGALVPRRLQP

| Compound | composite z-score [1] | z-score [2] | composite z-score [3] | composite z-score [4] | composite z-score [5] | composite z-score [6] | composite z-score [7] | composite z-score [8] | composite z-score [9] | composite z-score [10] |
| --- | --- | --- | --- | --- | --- | --- | --- | --- | --- | --- |
| CCCC[C@@H]1C[C@H]1[C@@H](NP(=O)(c1ccccc1)c1ccccc1)c1ccc(Cl)cc1 | -1.21 | -0.657 | -1.67 | 1.14 | 1.32 | 0.0403 | 0.254 | 0.633 | -0.314 | -0.0059 |
| COC(=O)[C@H]1[C@@H](O)[C@@]2(O)c3c(OC)cc(OC)cc3O[C@@]2(c2ccc(OC)cc2)[C@@H]1c1ccccc1 | 0.828 | 1.91 | 0.473 | 0.371 | -0.402 | -0.0606 | 0.0684 | 0.117 | 0.537 | 0.611 |
| CCCc1cc2c(n1Cc1ccco1)C(C)C1CN(C(=O)c3ccccc3)C(C)(C(=O)OC)C21 (stereo unspecified) | 0.0223 | -1.28 | 0.392 | 1.9 | 0.425 | 0.117 | 0.239 | 1.65 | 1.4 | 0.899 |
| CC1N(P(=O)(c2ccccc2)c2ccccc2)CC(O)(c2ccccc2)CC12CC2 (stereo unspecified) | 1.36 and 0.0155 | -0.421 and -1.5 | -1.22 and 0.326 | -0.0346 and 1.63 | 0.595 and 1.02 | 0.151 and -0.131 | 0.535 and 0.377 | 0.915 and 1.68 | 1.23 and 1.28 | -0.914 and -0.0679 |
| CCOC(=O)[C@H]1CC=C2C(=O)Oc3ccccc3[C@@H]21 | 0.252 | -1.93 | -0.562 | -0.229 | -0.42 | -0.129 | -0.366 | 0.356 | -1.28 | -0.0764 |
| C=C(CC1(CNP(=O)(c2ccccc2)c2ccccc2)CC1)c1ccccc1 | -0.872 | -1 | 0.165 | 1.22 | 0.442 | 0.0597 | -0.273 | 1.01 | 0.836 | -0.108 |
| COC(=O)[C@@]1(Cc2ccccc2)[C@H]2c3cc(C(=O)N(C)C)[nH]c3C[C@H]2CN1C(=O)c1ccccc1 | -0.452 | -0.454 | -0.476 | 0.157 | 0.136 | 0.0037 | 0.333 | 0.629 | 0.533 | -0.0856 |
| CN1CCc2nc(CO)c(CO)cc2C1 | 0.22 | -0.365 | 0.357 | -0.192 | -0.657 | -0.117 | -0.138 | -0.104 | -0.115 | -0.0299 |
| CCCc1cc2c(n1Cc1cccc(Cl)c1)C(C)C1CN(C(=O)c3ccccc3)C(C)(C(=O)OC)C21 (stereo unspecified) | 0.226 | -2.24 | -0.587 | 2.18 | 1.37 | -0.0445 | 0.261 | 1.71 | 2.22 | 0.818 |
| CN1CCC(c2ccc(CO)cc2)=CC1C1CC1 (stereo unspecified) | 0.0996 | -0.954 | 0.163 | -0.257 | -0.691 | -0.208 | -0.0474 | -0.198 | -0.0443 | 0.0005 |
| c1ccc(-c2cc3c(nc2-c2ccccc2)CCNC3)cc1 | -0.903 | -1.32 | 0.0196 | -0.198 | -0.0533 | -0.184 | -0.0626 | 0.0459 | -0.19 | 0.913 |
| O=P(c1ccccc1)(c1ccccc1)N1CC2(CC2)CC(O)(c2ccccc2)C1 (stereo unspecified) | 1.04 | -1.06 | -1.1 | 1.04 | 1.08 | 0.435 | -0.0553 | 1.6 | 1.58 | 0.41 |
| CCCc1cc2c(n1CCO)C(C)C1CN(C(=O)c3ccccc3)C(C)(C(=O)OC)C21 (stereo unspecified) | -0.202 | -1.27 | -0.258 | 2.45 | 1.06 | 0.353 | 0.0545 | 1.85 | 2.26 | 2.61 |
| C[C@@H]1OC=C2[C@@H](O)[C@H]3O[C@H]3C(=O)[C@]23[C@H]1[C@H]1C2=C([C@@H](O)[C@H]4O[C@H]4C2=O)[C@@H]3O[C@@H]1C | -2.16 | -1.29 | 0.425 | -1.11 | -0.718 | -0.224 | -0.2 | -0.244 | 0.0387 | -0.244 |
| C[C@@H]1Cc2c(cnc3c2CN(C)CC3)CO1 | -1.58 | -0.491 | 0.894 | -1.33 | -0.882 | -0.0221 | 0.149 | -0.0689 | -0.217 | -0.138 |
| COC(=O)[C@H]1C(=O)c2ccccc2O[C@@](C(=O)OC)(c2ccccc2)[C@@H]1c1ccccc1 | -0.853 | -0.424 | 0.104 | -0.558 | -0.268 | -0.0519 | -0.352 | -0.367 | -0.271 | -0.579 |
| CN1CCC(c2ccc(CO)cc2)=CC1c1cccs1 (stereo unspecified) | -0.895 | 1.05 | -0.0469 | -0.0348 | -0.556 | -0.0685 | -0.0769 | -0.216 | 0.238 | 0.945 |

| Compound | composite z-score [1] | z-score [2] | composite z-score [3] | composite z-score [4] | composite z-score [5] | composite z-score [6] | composite z-score [7] | composite z-score [8] | composite z-score [9] | composite z-score [10] |
| --- | --- | --- | --- | --- | --- | --- | --- | --- | --- | --- |
| OCc1ccc(C2=CC(C3CC3)N(Cc3sc4ccccc4c3Cl)CC2)cc1 (stereo unspecified) | 0.794 | -1.68 | 0.401 | 0.0976 | -0.481 | -0.103 | -0.0146 | -0.0662 | 0.781 | 1.44 |
| COC(=O)[C@H]1[C@H](c2ccccc2)C(=O)[C@]2(O)c3ccccc3O[C@@]12c1ccccc1 | 0.304 | 0.0741 | 0.832 | 0.384 | -0.0524 | -0.131 | 0.0048 | -0.293 | 0.106 | 0.0914 |
| COC(=O)[C@@]1(Cc2ccccc2)[C@H]2c3cc(C(=O)N(C)C)n(C)c3C[C@H]2CN1C(=O)c1ccccc1 | -1.91 | -1.42 | -0.611 | 1.96 | 0.514 | -0.107 | 0.214 | 1.65 | 2.25 | 0.0882 |
| CCCC=C(CCC)[C@@H](NP(=O)(c1ccccc1)c1ccccc1)c1ccccc1 | 1.28 | -1.39 | 0.943 | 1.94 | 0.42 | 0.208 | -0.106 | -0.519 | 0.275 | 0.44 |
| COC(=O)[C@@]1(Cc2ccc(F)cc2)[C@H]2c3cc(C(=O)N(C)C)[nH]c3C[C@H]2CN1C(=O)c1ccccc1 | 0.717 | -0.0885 | -0.193 | 0.366 | -0.0836 | 0.0151 [setting not given] | -0.343 [setting not given] | 0.519 [setting not given] | 0.125 | 0.125 |
| CCc1cc2c(nc1CC)CCN(CCC(C)=NOC)C2 | 0.711 | -1.06 | 0.802 | -0.47 | 0.107 | 0.0375 | -0.117 | -0.148 | 1 | -0.0978 |
| COC(=O)C1(C)C=C2C(=C(C)C(=O)C2C)CN1 (stereo unspecified) | -0.131 | -0.0365 | -0.412 | -0.423 | 0.0902 | -0.113 | 0.381 | 1.48 | 1.18 | -0.313 |
| OCc1ccc(C2=CC(c3cccs3)N(Cc3cccc(OC(F)(F)F)c3)CC2)cc1 (stereo unspecified) | -0.307 | -1.07 | 0.198 | -0.573 | -0.411 | -0.091 | -0.138 | -0.244 | 0.221 | 0.934 |
| C=C1C=C(Br)C2(OCCCO2)[C@H]2OC12 (stereo partly specified) |  |  |  |  |  |  |  |  |  | -0.206 |
| C=C(CC1(C(C)NP(=O)(c2ccccc2)c2ccccc2)CC1)c1ccccc1 (stereo unspecified) | 1.48 | -1.52 | -0.867 | 0.962 | 0.945 | 0.23 | 0.128 | 0.804 | 1.32 | 0.468 |
| COc1cc2c(cc1O)C=[N+](C)CC2 | -2.1 | -0.0523 | -0.0898 | -0.683 | -0.399 | -0.15 | -0.138 | -0.436 | -0.347 | -0.596 |
| COc1cc2c(cc1O)C(C)N(C)CC2 (stereo unspecified) | -1.75 | 0.569 | -0.603 | 1.58 | 1.24 | 0.0017 | -0.0769 | -0.343 | 0.0049 | -0.613 |
| COC(=O)NCC=Cc1nc(CCC=CC(=O)O[C@H]2CC3CC(=O)O[C@@H](C=CCC(C)C)C[C@@H]4CC[C@H](C)[C@@H](C[C@@H](OC)C[C@H](C2)O3)O4)co1 | -1.78 | -3.46 | -0.107 | -0.421 | -0.409 | -0.179 | -0.345 | -0.0784 | 0.231 | -0.684 |
| CCCc1cc2c(n1Cc1ccc(C)cc1)C(C)C1CN(C(=O)c3ccccc3)C(C)(C(=O)OC)C21 (stereo unspecified) | 0.294 | -1.33 | -0.472 | 2.63 | 1.31 | 0.417 | 0.769 | 1 | 2.25 | 1.9 |
| C[C@H]1O[C@H]2C3=C(C(=O)[C@@H]4O[C@@H]4[C@@H]3O)[C@@H]1[C@@H]1[C@@H](C)OC=C3[C@@H](O)[C@H]4O[C@H]4C(=O)[C@]312 | -1.18 | -2.57 | -0.107 | -0.806 | -0.447 | -0.125 | -0.0553 | -0.252 | -0.404 | 0.411 |
| CCOC(=O)[C@H]1CC=C2C(=O)Oc3ccc(Br)cc3[C@@H]21 | 0.891 | -3.69 | -1.91 | 1.27 | 0.0172 | -0.0118 | 0.151 | 0.884 | 0.501 | 1.65 |
